# Data: PubChem BioAssay (Tox21)
# Several values for one entry are separate records, joined by “and”; a condition that tells them apart may be missing. Equal values may be shown once. Records with an inconclusive call do not appear. Entries that show only a call come without a potency. Values without a mark were called inactive. Activity calls are given as the source filed them. Calls come from the whole dose curve; as a rule, active = well fitted cell-killing curve with a large enough effect in the repeat runs; inconclusive = weak or mixed curves, or effect the other way; inactive = no such curve, though single readings can be large or run the other way.
# Experiment: qHTS assay to identify small molecule antagonists of the progesterone receptor (PR) signaling pathway - cell viability counter screen (AID 1346798); note: nearly all actives have a fitted effect of over 50% in size
# Settings: PR-UAS-bla HEK293T viability, CellTiter-Glo luminescence, 16 h; series mostly up to 92.4 µM; activity change, negative = cytotoxicity: at the top concentration
# Description: National Center for Advancing Translational Sciences [NCATS]
# NIH Chemical Genomics Center [NCGC]
# U.S. Environmental Protection Agency [EPA]
# National Institutes of Environmental Health Sciences [NIEHS]
# National Toxicology Program [NTP]
# U.S. Food and Drug Administration [FDA]
# Progesterone receptor (PR), a nuclear hormone receptor, plays an important role in development, metabolic homeostasis and reproduction. It is activated by the steroid hormone progesterone. Endocrine disrupting chemicals (EDCs) and their interactions with steroid hormone receptors like PR causes disruption of normal endocrine function. To identify the compounds that inhibit PR signaling, a PR-UAS-bla GripTite cell line i.e. PR-UAS-bla HEK293T (Invitrogen, Carlsbad, CA, USA) containing a beta-lactamase reporter gene under the control of an UAS response element was used to screen Tox21 10K compound library. The cytotoxicity of the Tox21 compound library against the PR-bla cell line was tested in parallel by measuring the cell viability using CellTiter-Glo assay in the same wells.
# Tox21 Assay Protocol Summary:
# PR-UAS-bla HEK293T cells were dispensed at 3,000 cells/4 uL of assay medium containing 2% charcoal stripped FBS per well into black wall/clear-bottom 1536-well plates using a Multidrop Combi (ThermoFisher Scientific, Waltham, MA) dispenser. After the assay plates were incubated at a 37C and 5% CO2 for 4 hr, 23 nL of compounds dissolved in DMSO, positive controls or DMSO only was transferred to the assay plate by a Pintool station (Kalypsys, San Diego, CA), followed by addition of 1 uL of R5020 in assay medium using a Flying Reagent Dispenser (FRD, Aurora Discovery, San Diego, CA). The plates were incubated at 37C and 5% CO2 for 16 hr. Then 1 uL of LiveBLAzer B/G FRET substrate was added using a Flying Reagent Dispenser, the plates were incubated at room temperature for 2 hours, and fluorescence intensity was measured by an Envision plate reader (PerkinElmer, Shelton, CT). For cell viability readout that measures cytotoxicity, 4 uL/well of CellTiter-Glo reagent was added into the assay plates using a FRD. After 30 min incubation at room temperature, the luminescence intensity in the plates was measured using a ViewLux (PerkinElmer) plate reader.
# Potency is the fitted concentration of half-maximal effect.
Structure (SMILES),Potency,"activity change, negative = cytotoxicity"
CC(C)(c1ccccc1)c1ccc(O)c(C(C)(C)c2ccccc2)c1,17.1 µM (active) and 48.6 µM (active),–
O=C1Nc2ccc(Cl)cc2C(c2ccccc2)=NC1O (stereo not given),inactive,–
CC1CC(=O)O1 (stereo not given),inactive,–
Cl,inactive,–
NN=C(N)N,inactive,–
ClC(Cl)=C(Cl)C(Cl)=C(Cl)Cl,inactive,–
CC(C)Nc1nc(Cl)nc(NC(C)C)n1,inactive,–
O=S(=O)(O)C(F)(F)C(F)(F)C(F)(F)C(F)(F)C(F)(F)C(F)(F)C(F)(F)C(F)(F)F,29.2 µM (active) and 19.3 µM (active),–
CCC(=O)Nc1ccc(Cl)c(Cl)c1,inactive,–
S=c1[nH]c2ccccc2[nH]1,24.4 µM (active),–
CC(C)=CC1C(C(=O)OCc2cccc(Oc3ccccc3)c2)C1(C)C (stereo not given),inactive,–
Clc1cccc(C(Cl)(Cl)Cl)n1,–,-0.224%
N#CCCCCC#N,inactive,–
CNC(=S)S,inactive,–
CCOP(=S)(OCC)OP(=S)(OCC)OCC,inactive,–
N#Cc1cccnc1,inactive,–
O=C(O)c1nn(Cc2ccc(Cl)cc2Cl)c2ccccc12,inactive,–
COP(=S)(OC)Oc1ccc(Sc2ccc(OP(=S)(OC)OC)cc2)cc1,–,20.5% [at 42.5 µM]
Clc1ccc(C(Cl)(Cl)Cl)cc1,inactive,–
CCOP(=S)(OCC)SCn1c(=O)oc2cc(Cl)ccc21,inactive,–

Structure (SMILES),Potency,"activity change, negative = cytotoxicity"
Nc1ncn[nH]1,inactive,–
C[C@]12CCC(=O)C=C1CC[C@@H]1[C@@H]2CC[C@@]2(C)[C@H]1CC[C@]2(C)O,–,29.2% [at 42.5 µM]
CC(C)CON=O,inactive,–
O=P(OCCCl)(OCCCl)OCCCl,inactive,–
COP(=S)(OC)SCn1nnc2ccccc2c1=O,inactive,–
CCCCC(C#N)(Cn1cncn1)c1ccc(Cl)cc1 (stereo not given),inactive,–
ClCC(Cl)CCl,inactive,–
O=C(O)CF,inactive,–
C[C@]12CC[C@H]3[C@@H](CCC4=CC(=O)CC[C@@H]43)[C@@H]1CC[C@@H]2O,–,11.2% [at 42.5 µM]
COP(=O)(NC(C)=O)SC (stereo not given),inactive,–
Cc1ccc(N=CN(C)C=Nc2ccc(C)cc2C)c(C)c1,inactive,–
N#Cc1c(Cl)c(Cl)c(Cl)c(C#N)c1Cl,19 µM (active) and 13.7 µM (active),–
COc1ccc(CO)cc1,inactive,–
O=[N+]([O-])/N=C1\NCCN1Cc1ccc(Cl)nc1,inactive,–
COc1ccc(O)c(C(C)(C)C)c1,inactive,–
CCOP(=O)(OCC)OCC,–,-2.07%
CNC(=O)Oc1cccc2c1OC(C)(C)C2,inactive,–
CC(C)COC(=O)c1ccccc1C(=O)OCC(C)C,inactive,–
CC(C)(c1ccccc1)c1ccc(O)cc1,–,-23.2%
CCN(CC)C(=O)C(C)Oc1cccc2ccccc12 (stereo not given),inactive,–
